Test results as given in PubChem BioAssay (NCATS).
Records with an inconclusive call do not appear. Unmarked numbers belong to inactive results. The source made the active and inactive calls. Calls follow the shape of the dose curve; as a rule, active = well fitted inhibition curve with a large enough effect; inconclusive = small, poorly fitted or top-dose-only effect; inactive = no such curve, though single readings can be large or run the other way.

The compounds below were run against Glutaminase kidney isoform, mitochondrial (Homo sapiens) (UniProt O94925) (assay: qHTS for Inhibitors of Glutaminase (GLS): LOPAC Validation (AID 624146; also: nearly all actives have a fitted effect of over 60% in size;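 as to activity change, negative = inhibition: glutamate product detected by oxidase and peroxidase coupled Amplex red fluorescence gain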)). Details: glutaminase enzyme activity inhibition; series mostly up to 46.1 µM; activity change, negative = inhibition: at the top concentration.
Sequence of Glutaminase kidney isoform, mitochondrial (Homo sapiens) (O94925 whole entry, looked up, canonical isoform): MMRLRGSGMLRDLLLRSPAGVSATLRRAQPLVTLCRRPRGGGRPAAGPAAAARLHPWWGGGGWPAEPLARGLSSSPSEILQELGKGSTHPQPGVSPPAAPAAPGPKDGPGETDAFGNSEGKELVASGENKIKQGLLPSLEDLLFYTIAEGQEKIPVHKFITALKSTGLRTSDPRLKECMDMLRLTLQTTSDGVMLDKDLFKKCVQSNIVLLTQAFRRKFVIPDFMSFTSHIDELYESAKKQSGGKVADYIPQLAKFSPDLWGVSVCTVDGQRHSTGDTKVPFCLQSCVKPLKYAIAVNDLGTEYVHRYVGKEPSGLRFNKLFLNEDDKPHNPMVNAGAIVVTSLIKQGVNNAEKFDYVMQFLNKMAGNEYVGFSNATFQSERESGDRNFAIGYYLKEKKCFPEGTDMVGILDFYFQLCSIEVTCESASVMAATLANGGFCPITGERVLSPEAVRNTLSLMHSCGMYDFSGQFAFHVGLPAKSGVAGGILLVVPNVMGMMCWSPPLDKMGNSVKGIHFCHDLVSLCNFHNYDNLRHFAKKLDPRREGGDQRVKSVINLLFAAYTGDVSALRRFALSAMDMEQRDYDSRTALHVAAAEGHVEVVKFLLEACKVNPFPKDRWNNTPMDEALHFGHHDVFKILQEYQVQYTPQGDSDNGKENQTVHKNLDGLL
Source text: Glutaminase (GLS) catalyzes the hydrolysis of glutamine into glutamate and ammonia. It plays a critical role in glutaminolysis, which is an important energy source for proliferating cells. It was shown that c-Myc, an oncogenic transcription factor known to regulate microRNAs and to stimulate cell proliferation, increases glutamine metabolism by stimulating the expression of GLS via direct suppression of miR23a and miR23b.
GLS is also thought to play a pathogenic role on HAD using a human HIV-1 infected macrophage system. […] GLS inhibition limits glutamate release and provides neuroprotection against HIV-1 infected macrophages.
The overall goal of this project is to identify small molecule inhibitors of GLS through quantitative high throughput screening (qHTS) of the MLSMR. A validated potent and selective inhibitor can be used as a tool molecule to further study the pharmacology of its target as well as explore its potential therapeutic application in cancer and inflammatory neurological disorders, such as HIV1-associated dementia (HAD) and multiple sclerosis.
NIH Chemical Genomics Center [NCGC]
NIH Molecular Libraries Probe Centers Network [MLPCN]
Assay Submitter (PI): Barbara S. Slusher, Johns Hopkins University
Three 3 uL of hKGA is dispensed into black well 1536-well plates in 45 mM KH2PO4 (pH 8.2), 0.02% Tween-20. Then 23 nL of compounds are added through pin tool transfer. To this, 1 uL of 1mM L-Glutamine and 1 uL of a solution of L-Glutamateoxidase, HRP, Amplex red are added. Plate is centrifuged for 25 sec before an initial fluorescence read is obtained on the ViewLux, after 30 min of RT incubation, the final read is taken on the ViewLux.
% is scaled to controls: 0 for no effect and ±100 for the full control effect; potency is read from the fitted curve at half-maximal effect.

In order of rising “activity change, negative = inhibition” value:
1. CN1CCC[C@H]1c1cccnc1  -21.8%
2. N.N.N.N.N.N.N.N.N.N.N.N.N.N.O.O.[Ru+4].[Ru+5].[Ru+5]  -21.7%
3. CC(C)NC[C@H](O)COc1cccc2[nH]ccc12  -21.7%
4. CN1CCc2cc(NC(=O)Nc3cccnc3)ccc21  -21.5%
5. N=C(N)SCCc1ccc(CCSC(=N)N)cc1  -21.4%
6. CC(=O)SCC[N+](C)(C)C  -20.9%
7. Fc1ccc(C(OCCCc2cnc[nH]2)c2ccc(F)cc2)cc1  -18.4%
8. CN(C)c1nc(N)c(C(=O)N=C(N)N)nc1Cl  -17.7%
9. COc1ccccc1N1CCN(CCN(C(=O)c2ccc(I)cc2)c2ccccn2)CC1  -16.4%
10. NO  -15.6%
11. OCC1O[C@H](O)C(Cl)C(O)C1O (stereo not given in full)  -15.6%
12. O=C(O)CCCC[C@@H]1CCSS1  -14.5%
13. CCCCCCCCCCCCCCCC(=O)OC(CC(=O)O)C[N+](C)(C)C (stereo not given)  -14.1%
14. O=C1NC(=O)/C(=C/c2ccc3nccnc3c2)S1  -13.2%
15. CO/S(=N\S(=O)(=O)c1ccc(Cl)cc1)c1ccc([N+](=O)[O-])cc1 (stereo not given)  -13%
16. Cn1ncc(S(=O)(=O)Cc2ccccc2)c(Br)c1=O  -12.5%
17. COc1ccc(/C=C/C(=O)Nc2ccccc2C(=O)O)cc1OC  -11.1%
18. CCCCCCCCCCCCCCCCCCNC(=O)OCC(COP(=O)([O-])OCC[n+]1ccsc1)OC (stereo not given)  -10.8%
19. c1ccc(-c2ccccn2)nc1  -8.12%
20. c1cnc2c(c1)ccc1cccnc12  -2.05%
21. CC1CN(S(=O)(=O)c2cccc3cnccc23)CCN1 (stereo not given)  -0.748%
22. C=CC(N)CCC(=O)O (stereo not given)  -0.722%
23. Nc1ncnc2c1ncn2[C@@H]1O[C@H](COP(=O)(O)CP(=O)(O)OP(=O)(O)O)[C@@H](O)[C@H]1O  1.78%
24. N.N.O=C(O)C1(C(=O)O)CCC1.[Pt]  2.63%
25. CN(C)CCC(c1ccc(Cl)cc1)c1ccccn1 (stereo not given)  3.11%
26. CCCCCCCCCCCCCCCCCC(=O)OC(CC(=O)O)C[N+](C)(C)C (stereo not given)  3.9%
27. C=C[C@@H]1CN2CC[C@@H]1C[C@H]2[C@H](O)c1ccnc2ccc(OC)cc12  9%
28. CCCCCCCCc1ccc(-c2ccc(C(=O)O)cc2)cc1  23.1%
29. Cc1nc2sccn2c(=O)c1CCN1CCC(=C(c2ccccc2)c2ccc(F)cc2)CC1  36%
30. O=P(O)(O)C(Cl)(Cl)P(=O)(O)O  38.1%
31. O=C(Nc1ccccc1)c1cc([N+](=O)[O-])ccc1Cl  43.1%
32. O=c1[nH]c2cc(Cl)c(Cl)cc2[nH]c1=O  47.9%
33. Cc1ccccc1CNc1ncnc2c1ncn2C1OC(CO)C(O)C1O (stereo not given)  51.8%
34. OCC1O[C@H]([S-])[C@H](O)[C@@H](O)[C@@H]1O.[Au+] (stereo not given in full)  119%

With `Cc1ccc(S(=O)(=O)/C=C/C#N)cc1` the Potency was 12.6 µM (active).
`COC1=C(OC)C(=O)c2ccccc2C1=O` was tested, and the Potency was 10 µM (active).
In the case of `CC(C)(C)c1ccc(S(=O)(=O)/C=C/C#N)cc1`, the Potency is reported as 7.08 µM (active).
For `O=C(c1cc(O)c(O)c([N+](=O)[O-])c1)c1ccccc1F`, the Potency was 4.47 µM (active).
With `Oc1ccccc1O` the Potency was 2 µM (active).
With `O=Nc1ccc2oc(=O)ccc2c1` the Potency was 10 µM (active).
